A selection: hits, their analogues and other compounds. The true share with any hit is near 5.2%.
Coupling enz: counter-screen for Giardia aldolase inhibitors: coupling enzyme system | coupling enzyme system counterscreen, AmpLite Red fluorescence | activity change, negative = inhibition, % at 58.2 µM, hits read low | 290,000 tested, 0.67% active | AID 2472; in the data active = activity change below about -30%
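Counterscreen of the coupled detection system alone, without aldolase: glyceraldehyde-3-phosphate coupling enzymes plus AmpLite Red readout. Compounds at 57.5 uM final, 10 min RT preincubation, 20 min RT reaction, fluorescence 525/598 nm.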
Sfp PPTase inh: blocks B. subtilis Sfp PPTase activity; 310,000 tested, 3.5% active; Q9F4F7; Potency, µM, without a hit: largest response in the series, negative = inhibition, hits mostly inhibitors; Biochemical Sfp PPTase activity, qHTS;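 note: the enzyme is Sfp with the accession as filed and its product quenches rhodamine fluorescence; potency is the fitted concentration of half-maximal effect; 0% = enzyme reaction without inhibitor and -100% = no enzyme wells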
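Reaction rates are the 30-min fluorescence difference (ex 525, em 598 nm) in wells containing 15 nM Sfp, 5 uM rhodamine-CoA and 12.5 uM BHQ-2-YbbR at pH 7.6 with 10 mM MgCl2.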
Tau FP inhib: tau fibrillization inhibition (FP) | P10636 | K18 P301L tau heparin fibrillization, Alexa594 FP, 6 h | Potency, µM (titrated, usually from 57.7 µM), without a hit: at the top dose activity, negative = inhibition, usual class: inhibitors | 280,000 tested, 0.39% active; note: potency is the fitted concentration of half-maximal effect; nearly all actives have a fitted effect of over 55% in size
Target sequence (P10636 561-689 P618L limits assumed): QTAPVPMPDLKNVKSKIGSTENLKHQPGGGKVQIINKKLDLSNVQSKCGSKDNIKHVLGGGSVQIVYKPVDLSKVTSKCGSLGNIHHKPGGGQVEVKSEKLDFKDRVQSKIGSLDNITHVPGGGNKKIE
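Recombinant K18 P301L […], labeled with Alexa 594 at 0.24 uM over 15 uM unlabeled; heparin inducer 20 uM final; 37 C, 6 hr; FP endpoint.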
Tau fluor counter: counter-screen for tau fibril formation inhibitors | Potency, µM (top dose mostly 57.7 µM), for inactives: at the top dose activity change, negative = decrease | AID 1463 | tau K18 P301L Alexa594 fluorescence, heparin fibrillization | 280,000 tested, 0.93% active; note: potency is the fitted concentration of half-maximal effect; nearly all actives have a fitted effect of over 55% in size
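Human tau K18 P301L (15 uM unlabeled, 0.24 uM Alexa 594-labeled) in 100 mM sodium acetate pH 7 with 20 uM heparin, 6 hr at 37 C. ThT 30 uM added, 1 hr ambient; Alexa 594 FP and total fluorescence read at 555/632 nm.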
Tau ThT inhib: tau fibrillization inhibition (ThT binding); recombinant tau K18 P301L (four-repeat tau fragment), heparin-induced fibrillization, ThT fluorescence; 270,000 tested, 2.1% active; Potency, µM (doses to about 57.4 µM), inactives show at the highest dose activity, negative = inhibition, most hits filed as inhibitors; AID 1460; note: potency is the fitted concentration of half-maximal effect; nearly all actives have a fitted effect of over 55% in size
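Heparin-induced fibrillization of the P301L-mutant K18 repeat-domain fragment of human tau was followed by ThT binding in quantitative high-throughput format.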
Starred values were filed as active, the others as inactive; ? = inconclusive; · = no result shown; [ ] = remark or other dose. Unless noted, calls come from the whole dose curve; as a rule, active = well fitted curve in the direction sought with a large enough effect; inconclusive = small, poorly fitted or top-dose-only effect, or another doubt; inactive = no such curve, though single readings can be large; an effect the other way counts as inactive or inconclusive. Unless noted, % is set by controls: 0 for no effect and ±100 for the full control effect.

SMILES	Coupling enz	Sfp PPTase inh	Tau FP inhib	Tau fluor counter	Tau ThT inhib
CN(Cc1ncc[nH]1)Cc1cn(-c2ccccc2)nc1-c1ccc2c(c1)OCO2	-3	11%	-4%	-4%	0%
N#C/C(=N\Nc1ccc(S(=O)(=O)N2CCOCC2)cc1)C(N)=S	-1	45µM*	0%	-17%	?
COCCCNC(=O)CCCn1c(=O)c2cccn2c2ccccc21	·	·	0%	2%	?
Cc1cc(=O)n(CC(C)C)c(O)c1C#N	-33*	-16%	-13%	-13%	?
CCOc1ccc2nc(NC(=O)Nc3cccs3)sc2c1	-2	-21%	?	14µM*[quencher]	?

Screens from PubChem BioAssay.
